High-throughput results deposited in PubChem BioAssay by National Center for Advancing Translational Sciences (NCATS).
HEK293 viab: counter-screen for SNCA expression inhibitors: cell viability | HEK-293-SNCA-luc viability, GF-AFC fluorescence, 24 h | Potency, µM (highest dose often 57.1 µM), without a hit: top-dose activity change, negative = cytotoxicity, usual class: cytotoxic | 0.12% of 150,000 active;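 note: potency is the fitted concentration of half-maximal effect; 0% = DMSO-treated cells and -100% = medium-only wells without cells; nearly all actives have a fitted effect of over 30% in size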
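Cytotoxicity counterscreen: after 24 h compound treatment of genome-edited SNCA-luciferase HEK-293 cells, live-cell protease substrate GF-AFC read by fluorescence after 30 min; activity scaled between DMSO (0%) and medium-only (-100%), curves Hill-fitted.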
IP6K1 inhibitor: blocks human inositol hexakisphosphate kinase 1; Q92551; IP6K1 kinase, ADP-Glo luminescence, 2 h; active compounds read low; activity change, % (series mostly up to about 58 µM); 0.81% of 140,000 active; AID 1645851; in the data active = activity change below about -25%; note: % is set by controls: 0 for no effect and ±100 for the full control effect
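ADP-Glo luminescence measures ADP made by human IP6K1 during a 2 h RT reaction with ATP/IP6 (mix at 1.3 mM/130 uM); top library doses 57.5 and 19.1 uM final.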
KDM5B inh: KDM5B demethylase inhibition; KDM5B demethylase, FDH-coupled NADH fluorescence (FDH is formaldehyde dehydrogenase); Q9UGL1; 2.6% of 220,000 active; AID 1347165; Potency, µM (doses to about 57.7 µM), hits mostly inhibitors; note: potency is the fitted concentration of half-maximal effect; 0% is about no effect; nearly all actives have a fitted effect of over 70% in size
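Compound dilutions met 200 nM (final) KDM5BΔAP for 10 min at room temperature before substrate addition. The substrate mix held 12.5 µM H3K4me3 with cofactors 25 µM α-ketoglutarate and 50 µM Fe²⁺. NADH signal gain over 30 min defined activity.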
SNCA expr inh: SNCA gene expression inhibition | HEK-293 SNCA-luciferase knock-in, luminescence, 24 h | Potency, µM (titrated, usually from 57.2 µM), for the others: top-dose activity change, negative = inhibition, hits mostly inhibitors | 0.17% of 140,000 active | AID 1671194;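 note: potency is the fitted concentration of half-maximal effect; plate controls were DMSO cells for no effect and cell-free wells for full effect; nearly all actives have a fitted effect of over 45% in size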
The depositor's hits bear a star; i = inactive; u = inconclusive; x = no result shown; ! = a repeat was not active; [ ] = remark or other dose. Only some compounds are listed: those with a hit (about 2.9% of all), similar ones and a draw of the others. Unless noted, calls come from the whole dose curve; as a rule, active = well fitted curve in the direction sought with a large enough effect; inconclusive = small, poorly fitted or top-dose-only effect, or another doubt; inactive = no such curve, though single readings can be large; an effect the other way counts as inactive or inconclusive.

SMILES	HEK293 viab	IP6K1 inhibitor	KDM5B inh	SNCA expr inh
Cc1cc(C)c(CNC(=O)c2cc(-c3cnn(C)c3C)cc3c2OCCN3C(C)C)c(=O)[nH]1	6.8%	-8.6	u	11.2%
CCCn1nc(C(=O)Nc2ccc(OCC(=O)N(C)C)cc2)c2ccccc2c1=O	x	x	i	x
Cc1cccc(OC[C@H]2C[C@@H](NC(=O)c3ccccc3)[C@H](O)[C@@H]2O)n1	2.5%[87.6 µM]	4.9	35.5µM*	-4.5%[87.6 µM]
COc1ccc(SC(C)C(=O)NC(C)(C#N)C(C)C)cc1 (stereo not drawn)	x	x	i	x
CCn1nccc1C(=O)NCc1cc(C)cc2c(C)c(-c3ccccc3)[nH]c12	u	18.4	12.6µM*	-8.9%
COC(=O)CNC(=O)c1cc(-c2cccc(C(F)(F)F)c2)c2nncn2n1	-11.8%	-0.5	79.4µM*	13.5%
Cn1ccc2c(C(=O)NCc3cccnc3)nc(-c3cccc(F)c3)cc21	-8.7%[87.6 µM]	2.2	22.4µM*	-7.5%[87.6 µM]
CC(=O)N1CCN(c2cc(-c3noc([C@@H]4CCCN4Cc4ccccc4C)n3)ccn2)CC1	u	-8.4	20µM*	u
Cc1ccc(-c2nc(CSc3nc4ncccc4[nH]3)c(C)o2)c(C)c1	x	x	i	x
COc1ccc(-c2cccc(C(=O)O)c2)cc1	x	x	i	x
CCN(CC)c1ccc(C(=O)NCc2nnc3cc(-c4nc(C5CC5)no4)ccn23)cc1	u	6.3	u	u
CC(C)(C)c1ccc(NC(=O)O[C@@H]2CO[C@H]3[C@@H]2OC[C@@H]3Nc2nccc(-c3ccc(-c4ccccc4)cc3)n2)cc1	-16.9%	11.6	i	-29.6%
C=CCn1cc2c3c(cccc31)[C@H](CC(C)C)N[C@H](C(=O)NCCN(C)C)C2	-0.2%[87.6 µM]	-6.4	31.6µM*	7.5%[87.6 µM]
COc1ccccc1C(=O)N[C@@H]1CN(c2ncccn2)C[C@H]1CN(C)C	1.7%	4.6	u	1.1%
O=C(c1ccccc1Cl)N1CCCN(c2ccc3nnc(-c4ccccc4)n3n2)CC1	x	6.8	x	x
CC1Oc2ccc(NC(=O)CC(C)(C)C)cc2CN(Cc2ccccc2F)C1=O (stereo not drawn)	0.0%	9.7	i	-1.4%
CN1Cc2cccn2CC1CNC(=O)c1nccn1C (stereo not drawn)	-14.2%	-1.0	14.1µM*	-0.1%
COCc1nc2nccc(-c3ccc(OC)cc3)n2n1	3.2%	-11.9	i	-6.5%
O=C(NCCn1ccn2nc(-c3ccc(F)cc3)cc2c1=O)c1cccc2[nH]ccc12	-2.4%	-2.5	28.2µM*	-26.1%
O=C(NCCc1ccc(Cl)cc1)c1cc(-c2cccc(C(F)(F)F)c2)c2nncn2n1	-18.0%	-4.1	79.4µM*	-20.4%
COc1ccc(Cc2nnc(SCC(=O)Nc3ccccc3Cl)n2C)cc1	x	x	i	x
O=C(NC1CC1)c1cccn2nccc12	-19.1%[87.6 µM]	-8.7	35.5µM*	u
O=C(COc1ccc(F)cc1)NCC1Cn2cccc2CN1Cc1ccccc1 (stereo not drawn)	-3.5%	-0.9	25.1µM*	0.4%
Cn1cnc(S(=O)(=O)N[C@H]2CCN(C(=O)c3ccco3)[C@H](C(=O)N[C@H](Cc3ccccc3)C(N)=O)C2)c1	7.2%	-6.4	i	10.6%
CC(Cn1cccn1)Nc1ccc(-c2nc(-c3ccccc3F)no2)cn1 (stereo not drawn)	-3.1%	3.4	28.2µM*	13.2%
SMILES	HEK293 viab	IP6K1 inhibitor	KDM5B inh	SNCA expr inh
COCCC(=O)N1CCNc2cnc(Nc3cccc(C(F)(F)F)c3)nc2C1	-2.9%[87.6 µM]	-9.6	u	27.1%[87.6 µM]
CC(C)(C)Sc1ccc(Cl)nn1	x	x	i	x
C#CCNC(=O)c1ccc2oc(-c3cccnc3)nc2c1	6.6%[87.6 µM]	-4.2	x	17.9%[87.6 µM]
CC(=O)c1cccc(NC(=O)CN(CCc2ccccc2)S(=O)(=O)c2ccccc2)c1	x	x	i	x
NC[C@@](O)(c1ccc(Cl)cc1)c1ccc(-c2cn[nH]c2)cc1	23.8µM*	-7.8	x	x
CCn1cnnc1-c1nn(C)c2c1CN(C(=O)CCC(=O)N1CC(=O)Nc3ccccc31)CC2	13.2%	-8.0	14.1µM*	25.0%
c1cc2nc(-c3ccsc3)[nH]c2cn1	1.8%[87.6 µM]	2.8	u	21.5%[87.6 µM]
O=C(c1ccc2c(c1)OCO2)N1CCC2(CC1)N=C(c1ccc(Cl)cc1)NO2	22.5%	2.2	31.6µM*	16.4%
COc1ccccc1C(=O)N1CCN(Cc2ccccc2-c2cccnc2)CC1	-8.6%[12.5 µM]	6.4	x	-7.0%
Cc1cc(C)c(CNC(=O)c2cc(-c3cccc4[nH]ccc34)cc3ncn(C)c23)c(=O)[nH]1	-8.5%[87.6 µM]	-0.7	u	-1.5%[87.6 µM]
Cc1ccc(S(=O)(=O)c2nnn3c2nc(N2CCCCC2)c2ccccc23)cc1	1.9%	32.0	i	-20.4%
O=[S+]([O-])(c1cccnc1)c1nnn2c1nc(N1CCOCC1)c1ccccc12	2.3%	1.9	i	13.4%
CCOc1nccnc1NC1CCN(S(=O)(=O)C2CC2)CC1	9.6%	-1.0	31.6µM*	1.1%
COc1nccnc1NC1CCN(C(=O)Cc2cccs2)CC1	4.4%	-4.8	31.6µM*	-25.2%
O=C(NCCCc1ccccn1)c1ccc2nc(-c3ccc(F)cc3)cn2c1	-9.1%	2.1	28.2µM*	102.6%
COCCNC(=O)c1ccc2c(c1)N(C)C(CC(=O)N(C)CC(C)C)CO2 (stereo not drawn)	-3.9%	11.0	31.6µM*	-21.8%
O=C1CCCCN1CCNc1ccc(-c2nc(-c3ccccc3F)no2)cn1	u	10.2	31.6µM*	-11.8%
CCOC(=O)C1=C(CN(C)Cc2ccccc2C)NC(=O)NC1c1ccc(Cl)cc1 (stereo not drawn)	x	x	i	x
Cc1ccc(-c2cc3c(=O)n(CCNC(=O)c4ccc(F)cc4Cl)ccn3n2)cc1C	-10.8%	-12.6	31.6µM*	37.4%
COc1ccccc1/C=C/CN1CCn2nc(CO)cc2C1	-5.0%	17.6	28.2µM*	-11.7%
COc1ccc2c(c1)CCN=C2C[C@H]1CN(C(=O)C(=O)O)CC[C@H]1CC(=O)O	1.5%[87.6 µM]	-6.7	28.2µM*	-11.4%[87.6 µM]
CC(=O)N1CCN(C(=O)c2ccc(-c3ncc4cnc(-c5cccc(F)c5)cn34)cc2)CC1	0.1%	-11.6	u	-1.9%
Cc1cc(C)c(CNC(=O)c2cc(-c3ccccc3C)cc3ncn(C)c23)c(=O)[nH]1	-10.6%[87.6 µM]	-6.0	u	-15.6%[87.6 µM]
Cc1ccc(-c2ccc(C=O)cc2)cc1Cl	-11.4%[87.6 µM]	-12.5	50.1µM*	116.4%[87.6 µM]
c1cnc2nc(-c3ccsc3)[nH]c2c1	-17.4%[87.6 µM]	6.5	31.6µM*!	22.1%[87.6 µM]
O=C(C1CCCN1c1nc2ncccc2o1)N1CCOCC1 (stereo not drawn)	7.4%[87.6 µM]	-5.5	28.2µM*	8.3%[87.6 µM]
COc1ccc(CN2CC3=C(C2=O)C(c2cc(OC)c(OC)c(OC)c2)NC(=O)N3)cc1 (stereo not drawn)	x	x	i	x
CCN(CC)c1cc(CCC(=O)N2CCN(c3cccc(OC)c3)CC2)ccn1	-11.7%	-4.7	u	u
